Compound activity: PubChem BioAssay, National Center for Advancing Translational Sciences (NCATS)
Shown are actives, neighbours in structure and some others; about 12% of the full set was active somewhere.
Sfp PPTase inh = qHTS Assay for Inhibitors of Bacillus subtilis Sfp phosphopantetheinyl transferase (PPTase). 4'-phosphopantetheinyl transferase ffp (Bacillus subtilis), Q9F4F7. Potency, µM, without a hit: largest response in the series, negative = inhibition, most hits filed as inhibitors. AID 1490, 2009. Biochemical Sfp PPTase activity, qHTS. 310,000 tested, 3.5% active;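 further: the enzyme is Sfp with the accession as filed and its product quenches rhodamine fluorescence; potency means the concentration at half of the fitted maximal effect; 0% = enzyme reaction without inhibitor and -100% = no enzyme wells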
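After 15 min at room temperature with compound, 15 nM Sfp received 5 uM rhodamine-CoA plus 12.5 uM BHQ-2-ybbR (50 mM Hepes pH 7.6, 10 mM MgCl2). Rate came from the fluorescence difference over 30 min, ex 525/em 598 nm.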
PLK1 PBD inh = qHTS for Inhibitors of PLK1-PDB (polo-like kinase 1 - polo-box domain): Primary Screen | Serine/threonine-protein kinase PLK1 (Homo sapiens), P53350 | Plk1 PBD binding of FITC phosphopeptide, fluorescence polarization | Potency, µM, inactives show max response, negative = inhibition, hits mostly inhibitors | 360,000 tested, 2.8% active | AID 720504, 2013; further: potency means the concentration at half of the fitted maximal effect; series mostly up to about 57 µM; on the % scale 0 is the no-effect control and ±100 the full control effect; nearly all actives have a fitted effect of over 65% in size
G9a inh = qHTS Assay for Inhibitors of Histone Lysine Methyltransferase G9a; Histone-lysine N-methyltransferase EHMT2 (Homo sapiens), Q96KQ7; G9a H3K9 monomethylation, AlphaScreen, 2 h; Potency, µM (highest dose often 102 µM), inactives show top-dose activity, negative = inhibition, usual class: inhibitors; 350,000 tested, 8.8% active; AID 504332, 2011; further: potency means the concentration at half of the fitted maximal effect; on the % scale 0 is the no-effect control and ±100 the full control effect; nearly all actives have a fitted effect of over 75% in size
Target sequence (Q96KQ7 913-1193 limits assumed): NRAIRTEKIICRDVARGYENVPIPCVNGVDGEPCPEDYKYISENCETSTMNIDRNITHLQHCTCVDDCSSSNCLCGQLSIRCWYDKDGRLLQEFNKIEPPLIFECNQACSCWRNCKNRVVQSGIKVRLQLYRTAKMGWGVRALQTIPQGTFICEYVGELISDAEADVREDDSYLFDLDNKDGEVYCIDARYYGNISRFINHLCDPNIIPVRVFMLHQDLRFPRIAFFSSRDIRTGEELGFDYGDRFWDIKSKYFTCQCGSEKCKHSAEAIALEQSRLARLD
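G9a (20 nM) preincubated 15 min RT with compounds, then 500 nM biotinylated H3K9 peptide and 20 uM SAM added; 2 h RT reaction. Monomethyl-H3K9 product detected by AlphaScreen with anti-H3K9me1 antibody, streptavidin donor and anti-rabbit IgG acceptor beads.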
BAZ2B inh = qHTS Assay for Inhibitors of BAZ2B. Bromodomain adjacent to zinc finger domain protein 2B (Homo sapiens), Q9UIF8. AlphaScreen BAZ2B-H3K14Ac peptide displacement. Potency, µM (series often up to 114 µM), without a hit: at the top dose activity change, negative = inhibition, most hits filed as inhibitors. 360,000 tested, 4.4% active. AID 504333, 2011; further: potency means the concentration at half of the fitted maximal effect; on the % scale 0 is the no-effect control and ±100 the full control effect; nearly all actives have a fitted effect of over 60% in size
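Compounds, titrated to a top concentration of 110 uM, were incubated 30 min at room temperature with preformed BAZ2B/acetyl-K14 H3 peptide complex (50 nM each). Proximity signal was measured by AlphaScreen after 20 min with beads.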
HP1b chromo inh = HTS for Inhibitors of HP1-beta Chromodomain Interactions with Methylated Histone Tails; 390,000 tested, 0.56% active; AID 540317, 2011; Chromobox protein homolog 1 (Homo sapiens), P83916; Potency, µM (top dose mostly 114 µM), for inactives: at the top dose activity change, negative = inhibition, hits mostly inhibitors; AlphaScreen HP1-beta / biotin-H3K9me3 peptide binding; further: potency means the concentration at half of the fitted maximal effect; nearly all actives have a fitted effect of over 70% in size
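Compound inhibition of the preformed complex between 50 nM HP1-beta and 50 nM biotinylated H3K9me3 peptide was read by AlphaScreen. Buffer was PBS pH 7.4 with 0.01% Tween-20. Incubations ran 30 min at room temperature, with 10 ug/mL donor/acceptor beads.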
JMJD2A Tudor = qHTS Assay for Inhibitors of JMJD2A-Tudor Domain. Lysine-specific demethylase 4A (Homo sapiens), O75164. AlphaScreen JMJD2A-Tudor / H3K4me3 peptide binding. Potency, µM (series often up to 114 µM), without a hit: top-dose activity change, negative = inhibition, most hits filed as inhibitors. 390,000 tested, 4.4% active. AID 504339, 2011; further: potency means the concentration at half of the fitted maximal effect; on the % scale 0 is the no-effect control and ±100 the full control effect; nearly all actives have a fitted effect of over 50% in size
Sfp PPTase conf = Confirmation qHTS Assay for Inhibitors of Bacillus subtilis Sfp phosphopantetheinyl transferase (PPTase); shares compounds with Sfp PPTase inh; Sfp PPTase enzymatic assay, qHTS titration; Potency, µM (top dose mostly 114 µM), inactives show at the top dose activity change, negative = inhibition, hits mostly inhibitors; 380 tested, 79% active; AID 2701, 2010;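 further: potency means the concentration at half of the fitted maximal effect; plate controls were uninhibited Sfp reaction for no effect and no enzyme control for full effect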
Target sequence (Q9F4F7 whole entry, looked up): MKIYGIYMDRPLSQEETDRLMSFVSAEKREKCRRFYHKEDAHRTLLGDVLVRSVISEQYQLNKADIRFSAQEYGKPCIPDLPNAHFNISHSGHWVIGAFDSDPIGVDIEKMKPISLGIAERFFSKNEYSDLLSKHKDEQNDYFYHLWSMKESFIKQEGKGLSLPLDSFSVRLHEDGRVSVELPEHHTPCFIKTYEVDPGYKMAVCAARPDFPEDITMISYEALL
Sfp gel assay = Gel-Based Assay for Inhibitors of Bacillus subtilis Sfp phosphopantetheinyl transferase (PPTase) | 210 tested, 20% active | Potency, µM, hits mostly inhibitors | shares compounds with Sfp PPTase inh | AID 2707, 2010 | purified Sfp, gel-based phosphopantetheinylation read-out;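 active means potency below 100 µM; inconclusive means dose-dependent response but potency above 100 µM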;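 further: band intensities scaled against SCH202676 control wells before curve fitting; potency is an IC50 for inhibitors of Sfp transfer activity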
TbPYK confirm = qHTS of Trypanosoma Brucei Inhibitors: Confirmatory Assay for Cherry-picked Compounds | recombinant TbPYK, Kinase-Glo ATP luminescence | shares compounds with PLK1 PBD inh | 890 tested, 67% active | Potency, µM (top dose mostly 76.9 µM), without a hit: top-dose activity change, negative = inhibition, most hits filed as inhibitors | AID 720569, 2013; further: potency means the concentration at half of the fitted maximal effect; on the % scale 0 is the no-effect control and ±100 the full control effect; nearly all actives have a fitted effect of over 70% in size
TbPYK ADP-Glo = qHTS of Trypanosoma Brucei Inhibitors: Orthogonal Assay for Cherry-picked Compounds; shares compounds with PLK1 PBD inh; recombinant TbPYK, ADP-Glo luminescence, 60 min; Potency, µM (highest dose often 76.9 µM), for inactives: at the top dose activity change, negative = inhibition, actives largely listed as inhibitors; 890 tested, 62% active; AID 720584, 2013; further: potency means the concentration at half of the fitted maximal effect; on the % scale 0 is the no-effect control and ±100 the full control effect; nearly all actives have a fitted effect of over 75% in size
Active calls of the source: *; i = inactive; u = inconclusive; x = no result shown; [ ] = another dose, or the depositor's remark. Unless noted, the call rests on the fitted dose curve; in most records, active means well fitted curve in the direction sought with a large enough effect; inconclusive means small, poorly fitted or top-dose-only effect, or another doubt; inactive means no such curve, though single readings can be large; an effect the other way counts as inactive or inconclusive.

SMILES	Sfp PPTase inh	PLK1 PBD inh	G9a inh	BAZ2B inh	HP1b chromo inh	JMJD2A Tudor	Sfp PPTase conf	TbPYK confirm	TbPYK ADP-Glo	others
CCN(c1ccccc1)c1ncnc2c1cnn2-c1ccc(C)cc1C	x	x	-6.7%[59 µM]	13.1%	45.1%	-5.0%	x	x	x
COC(=O)c1sc(NC(=O)c2cc(-c3ccccc3)nc3ccccc23)c(C#N)c1C	0.631µM*	2.67µM*	u	-33.4%	7.94µM*	-3.1%[57.1 µM]	8.35µM*	7.08µM*	7.08µM*
CN1OC[C@@H]2CN(C(=O)CCc3ccccc3)[C@H](c3cccc(-c4ccccc4)c3)C[C@@H]21	x	-10.2%	x	x	-12.6%	u	x	x	x
CCOC(=O)N1CCC(c2cc(=O)n3[nH]cc(C(=O)OC)c3n2)CC1	11.7%	-13.5%	17.3%[59 µM]	5.0%	17.1%	-24.8%	x	x	x
Cc1ccc(C(=O)CSc2nnc3c4ccccc4nc(Cc4ccccc4)n23)cc1	8.91µM*	-18.2%	-1.8%	6.2%	39.5%	7.7%	u	x	x	Sfp gel assay=i
CCc1ccc2c(c1)NC(c1cccs1)=NC(c1ccc(F)cc1)=N2	x	x	u	u	17.4%	u	x	x	x
COc1ccccc1N1C(=O)C=C(Sc2nc(C)cc(C)n2)C1=O	3.16µM*	2.99µM*	0.447µM*	u	8.91µM*	7.94µM*	1.67µM*	2.51µM*	3.16µM*	Sfp gel assay=6.17µM*
CCOc1ccccc1NC(=O)CSc1ncc(S(=O)(=O)c2ccc(C)c(C)c2)c(N)n1	x	x	20.5%[59 µM]	13.9%	21.5%	-5.0%	x	x	x
CN(C)c1nc(N(C)C)nc(N(C#N)CN2C(=O)c3ccccc3C2=O)n1	13.8%	x	-5.2%	-4.7%	x	x	x	x	x
CC1CCCN(C(=O)c2nn(C)c3c2CSc2ccccc2-3)C1 (stereo unspecified)	44.7µM*	u	x	2.1%	15.3%	u	52.7µM*	7.94µM*	10µM*
c1cncc(Nc2nc(-c3cccs3)cs2)c1	5.01µM*	18.9µM*	u	u	u	20µM*	29.6µM*	-20.8%	u	Sfp gel assay=u
